hcDAF12 agonist: H. contortus DAF-12 activation, primary screen; HEK293 hcDAF-12 lit1-tk-luc reporter, luminescence; 0% DMSO, 100% Δ7-dafachronic acid; activation, % at 6.8 µM; 370,000 compounds, 1.4% hits;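 active = activation above the mean of all tested compounds plus 3 SD, cut at about 5.5% in these data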
PolyA inhibitor: inhibitors of polyadenylation in S. cerevisiae; S. cerevisiae SKY197-pL101 polyadenylation reporter, beta-gal luminescence; efflux-impaired pdr1/pdr3 knockout yeast; score 100 = 6 SD above DMSO; activity score, % at 12 µM; 300,000 compounds, 0.02% hits; AID 1875;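 active = lowest replicate activity score at least 50, where 100 means six control SD above control mean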;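 note: yeast exposed to compound for 9 h at 30 °C; higher score means more reporter readthrough which indicates perturbed polyadenylation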
DAX1 inh-1: NR0B1 (DAX1) inhibition; P51843; HEK293 Gal4-DAX1 luciferase reporter, luminescence; inhibition, % at 6.75 µM; 340,000 compounds, 0.99% hits;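 active = inhibition above the mean over all tested compounds plus 3 SD, cut at about 4.2% in these data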;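 note: inhibition shows as a rise in luminescence from relieved DAX1 repression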
DAX1 inh-2: DAX1 (NR0B1) inhibition, primary screen; inhibition, % at 6.8 µM; HEK293T StAR-luciferase reporter, SF-1/DAX-1 repression relief; 370,000 compounds, 1.1% hits; AID 652010;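 active = inhibition above the mean over all tested compounds plus 3 SD, cut at about 3.6% in these data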;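 note: higher inhibition means more luminescence from relief of DAX-1 repression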
ssDAF-12 act: activators of S. stercoralis DAF-12 nuclear receptor; HEK293 ssDAF-12/GRIP1 lit1-tk-luc reporter, luminescence; % of 3 µM dafachronic acid response; activation, % at 6.8 µM; 370,000 compounds, 1% hits; AID 652126;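 active = activation above the mean over all tested compounds plus 3 SD, cut at about 0.9% in these data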
hgDAF-12 ag: agonists of H. glycines DAF-12 nuclear receptor. activation, % at 6.8 µM. 370,000 compounds, 1.8% hits. AID 687014. HEK293 GAL4-hgDAF12 UAS-luciferase reporter, agonist luminescence; normalized to butyrate control;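 active = activation above a cutoff set at the mean of all screened compounds plus 3 SD, cut at about 10% in these data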
LXR ag: LXR-beta agonism as hcDAF-12 counter-screen; shares compounds with hcDAF12 agonist; HEK293 Gal4-LXR tk-luc reporter, luminescence, 24 h; normalized: DMSO 0%, positive control 100%; activation, % at 6.8 µM; 3,400 tested, under 10 active;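 active = mean percent activation of the reporter above a cutoff set as the average over tested compounds plus their standard deviation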
Target sequence (P55055 whole entry, looked up, the tested form may be a part): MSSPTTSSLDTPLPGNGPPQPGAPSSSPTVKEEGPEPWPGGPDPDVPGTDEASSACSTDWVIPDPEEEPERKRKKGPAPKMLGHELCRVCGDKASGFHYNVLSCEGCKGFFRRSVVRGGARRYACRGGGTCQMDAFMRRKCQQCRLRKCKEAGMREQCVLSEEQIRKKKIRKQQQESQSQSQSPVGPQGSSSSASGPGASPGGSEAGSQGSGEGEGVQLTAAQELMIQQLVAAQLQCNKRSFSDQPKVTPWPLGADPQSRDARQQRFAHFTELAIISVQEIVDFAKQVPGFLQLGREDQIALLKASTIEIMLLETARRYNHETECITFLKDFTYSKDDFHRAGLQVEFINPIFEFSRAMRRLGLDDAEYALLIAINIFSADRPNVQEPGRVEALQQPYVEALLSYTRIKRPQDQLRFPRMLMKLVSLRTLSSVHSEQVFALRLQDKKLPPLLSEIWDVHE
hcDAF12 conf: hcDAF-12 agonism, confirmation assay; 3,400 compounds, 61% hits; HEK293 hcDAF-12 lit1-tk-luc reporter, luminescence; % of Δ7-dafachronic acid response; activation, % at 6.8 µM; shares compounds with hcDAF12 agonist;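 active = mean activation across triplicate tests above the threshold derived from the earlier primary screen, cut at about 5.5% in these data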
A number is an active result; – = inactive; · = no result given. An excerpt weighted towards active compounds, which were near 4.1% of everything screened.

SMILES | hcDAF12 agonist | PolyA inhibitor | DAX1 inh-1 | DAX1 inh-2 | ssDAF-12 act | hgDAF-12 ag | LXR ag | hcDAF12 conf
Cc1nc2cc(-c3ccc(Cl)cc3)nn2c(NCCN(C)C)c1C | 13 | – | – | – | 1.5 | – | – | 7.5
O=C(Nc1ccc(C(F)(F)F)cc1)OC1CCC12CCC(c1ccccc1)CC2 (centres undefined) | – | · | · | – | – | – | · | ·
CCOc1cc(C(=O)OC(C(=O)NC(=O)NC)c2ccccc2)ccc1OCC(=O)N1CCOCC1 (centres undefined) | – | · | – | – | – | – | · | ·
CC1(C(=O)NS(=O)(=O)c2ccc3c(c2)CCO3)CCN1C(=O)CCC1CCCC1 (centres undefined) | – | · | · | – | – | – | · | ·
Oc1c(Cl)cc(Cl)cc1C=Nc1cc(C(F)(F)F)ccc1N1CCc2ccccc2C1 | 21 | – | – | – | 3.2 | 20 | – | 16
CSc1nnc(-c2cc3c(s2)-c2ccccc2CC3)o1 | 9.8 | – | – | – | 2.6 | 11 | – | 11
C/C(CC(=O)Nc1ccccn1)=N\NC(=O)c1ccccc1O | 10.6 | – | – | – | 1.0 | – | – | 9.1
C=CCNc1nc(Cl)nc(NC2CCCCC2)n1 | – | – | – | – | – | – | · | ·
O=C(O)c1cccc(N/N=C/c2sc(N3CCOCC3)nc2-c2ccccc2)c1 | 7.5 | – | – | – | – | – | – | –
COC(=O)C[C@H]1CC[C@@H]2[C@H](COc3ccc(NC(=O)C(C)C)cc3C(=O)N2C)O1 | – | · | · | – | – | – | · | ·
COc1ccc(CNC(=O)c2noc3c2CCCC3)cc1 | – | – | – | – | – | – | · | ·
COc1ccc(-c2cc(-c3cc(C)ccc3O)[nH]n2)cc1 | 7.6 | – | – | – | 1.2 | – | – | –
O=C(Nc1ccccc1F)c1cccc(C(=O)Nc2ccccc2F)c1 | – | – | – | – | – | – | · | ·
Cc1cc(C)n2nc(-c3ccc(Br)cc3)cc2n1 | 14 | – | 4.7 | – | 1.5 | 11 | – | 11
CN(/N=C/c1c[nH]c2ccccc12)c1cnn(-c2ccc(F)c(Cl)c2)c(=O)c1Cl | 7.2 | – | – | – | – | – | – | –
FC(F)(F)c1ccccc1Cc1c(-c2cccc(Cl)c2)nc2c3ccccc3ccn12 | 8.3 | · | · | – | 1.6 | – | – | –
Cn1nc(CC#N)c2c(=N)n(N)cnc21 | – | · | – | – | – | – | · | ·
CC1(Cc2ccccc2Cl)C(=O)Nc2c(Cl)ccc(Cl)c21 (centres undefined) | – | · | · | – | – | – | · | ·
CC(C)c1ccc(Nc2nc(CC(=O)O)cs2)cc1 | 9.4 | – | – | – | – | 21.8 | – | 6.0
COc1ccccc1N1CN(S(=O)(=O)c2ccc(C)cc2)c2nc3ccccc3nc21 | 9.1 | · | – | – | 0.9 | 13 | – | –
Cc1cc(NCCCn2ccnc2)n2ncc(-c3ccc(Cl)cc3)c2n1 | 15 | – | – | 3.8 | 1.7 | 19 | – | 19
CC(C)C(=O)N[C@H]1[C@H](O)CCC[C@@]12C(=O)N(Cc1ccccc1)c1ccccc12 | – | · | · | – | – | – | · | ·
c1coc(-c2nc3c4ccccc4ccn3c2Cc2ccsc2)c1 | 7.4 | · | · | – | 1.6 | 12 | – | 15
C/C(CC(=O)Nc1cc(C)cc(C)c1)=N\NC(=O)c1ccccn1 | 7.4 | – | – | – | – | 11.0 | – | –
NC(=O)c1ccsc1NC(=O)c1cccs1 | – | – | – | – | – | – | · | ·
SMILES | hcDAF12 agonist | PolyA inhibitor | DAX1 inh-1 | DAX1 inh-2 | ssDAF-12 act | hgDAF-12 ag | LXR ag | hcDAF12 conf
Cc1cccc(NC(=O)Nc2ccc(Br)cc2)n1 | 7.6 | – | – | – | 1.3 | – | – | 6.2
Cc1ccc(Nc2nnc(SC/C(O)=C(\C#N)c3nc4ccccc4[nH]3)s2)c(C)c1 | 9.4 | – | – | – | – | – | – | –
Cc1cc2[nH]c3c(c[n+](C)c4ccccc34)c2cc1C | 14 | – | – | – | 1.0 | – | – | 10
O=C(Nc1ccc(Cl)cc1)OCC12COCN1COC2 | – | · | · | – | – | – | · | ·
O=C(/C(=C(\[O-])c1ccccc1)[n+]1ccc2ccccc2c1)c1ccc([N+](=O)[O-])cc1 | – | – | – | – | – | – | · | ·
Cc1ccc(C=Nn2c(-c3n[nH]c4c3CCC4)n[nH]c2=S)s1 | – | · | · | – | – | – | · | ·
N#CCNC1CC(=O)N(c2ccccc2)C1=O (centres undefined) | – | – | – | – | – | – | · | ·
O=c1[nH]c2cc3c(cc2cc1CN(Cc1cccnc1)Cc1nnnn1Cc1ccco1)OCCO3 | – | – | – | – | – | – | · | ·
O=C(C1CCCN(S(=O)(=O)c2ccccc2[N+](=O)[O-])C1)N1CCN(Cc2ccccc2)CC1 (centres undefined) | – | · | · | – | – | – | · | ·
CCN(CC)C(CNC(=O)CSc1nnnn1-c1ccc(C)c(C)c1)c1ccco1 (centres undefined) | – | · | – | – | – | – | · | ·
Cc1cccc(C)c1N=C1NN=C(c2ccccc2F)CS1 | – | – | – | – | – | – | · | ·
O=C(CCNC(=O)c1ccccc1)N/N=C/c1ccc([N+](=O)[O-])cc1 | – | – | – | – | – | – | · | ·
Cc1cccn2cc(-c3c[nH]c4ccccc34)nc12 | 6.9 | – | 4.8 | – | 0.9 | 12.5 | – | 10.0
Cc1ccc(C)c(OCc2cc(C(=O)N3CCN(C4CCCCC4)CC3)no2)c1 | – | · | – | – | – | – | · | ·
Cc1cc(NC(=O)c2ccc(Br)cc2)nc(C)n1 | – | – | – | – | – | – | · | ·
Cc1cc(NC(=O)c2ccccc2O)nc(C)n1 | 7.7 | – | – | – | – | – | – | –
COC(=O)C1CCCN(C(=O)C2CCN(S(=O)(=O)c3cccs3)CC2)C1 (centres undefined) | – | · | · | – | – | – | · | ·
CCOc1ccc2nc(NC(=O)Cc3cccs3)sc2c1 | · | – | – | · | · | · | · | ·
N#CCn1c2ccccc2c2nc3ccccc3nc21 | – | – | – | – | – | – | · | ·
CCN(CC)CCCOC(=O)c1ccc(OC)cc1O | – | – | – | – | – | – | · | ·
C/C(=N\OCc1cccc(C(=O)O)c1)c1ccc(Cl)cc1 | 8.8 | – | · | – | – | 13 | – | –
CC(=O)NCc1ccc(S(=O)(=O)N/N=C/c2ccc(Br)cc2)cc1 | 9.0 | – | – | – | – | – | – | –
COc1ccc(-c2ccc(-c3nnn(CC(C)=O)n3)cc2)cc1 | – | – | – | – | – | – | · | ·
N#Cc1cnn2cc(-c3ncc(C(F)(F)F)cc3Cl)cnc12 | – | – | – | – | – | – | · | ·
COc1cccc(C2c3[nH]c4ccccc4c3C[C@H]3C(=O)N(c4ccccc4C(=O)N4CCCC4C(=O)O)C(=O)N23)c1 (some centres undefined) | 12 | – | – | – | – | – | – | –

Bioassay records: PubChem BioAssay, several laboratories
